Measurements published in paper PMC13494018.
A number with no mark means an inactive call. No rule for the calls is given here.

Target: CD276, Q5ZPR3
Sequence (Q5ZPR3 whole entry): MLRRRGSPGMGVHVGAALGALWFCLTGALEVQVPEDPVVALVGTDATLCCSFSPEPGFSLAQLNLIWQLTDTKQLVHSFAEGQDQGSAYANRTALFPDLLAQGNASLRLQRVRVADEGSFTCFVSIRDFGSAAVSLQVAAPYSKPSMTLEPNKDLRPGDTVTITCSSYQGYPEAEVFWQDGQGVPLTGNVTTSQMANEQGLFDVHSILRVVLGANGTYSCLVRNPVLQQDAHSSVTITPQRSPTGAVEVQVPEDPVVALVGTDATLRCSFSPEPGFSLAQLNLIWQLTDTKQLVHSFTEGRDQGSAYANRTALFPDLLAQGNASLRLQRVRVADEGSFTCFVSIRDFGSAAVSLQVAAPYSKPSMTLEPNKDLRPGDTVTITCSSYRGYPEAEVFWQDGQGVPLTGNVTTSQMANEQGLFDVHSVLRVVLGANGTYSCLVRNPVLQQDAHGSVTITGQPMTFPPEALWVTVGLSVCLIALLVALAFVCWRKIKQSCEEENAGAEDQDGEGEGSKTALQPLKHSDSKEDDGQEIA

| Binder | binding in a display sort |
| --- | --- |
| design_611_394c5ea9-a0d3-47c4-9d48-89ba6a28fdd0_2429_dldesign_0_cycle1_af2pred (protein) GPERAELLRNAARQAEEAIRKGDESPDGVLYYTAAALIVANAIGDPELRAKAQAAAALSPEEARKVAEELRELALERARELA | not found |
| design_611_394c5ea9-a0d3-47c4-9d48-89ba6a28fdd0_705_dldesign_0_cycle1_af2pred (protein) AEAQEQAKKEYEKAKAVADAALATAKATGDVTAQQAKVLDAAIEAAKKAQELGDGETANKVMQVATKAMTAMAAAG | not found |
| design_611_394c5ea9-a0d3-47c4-9d48-89ba6a28fdd0_2091_dldesign_0_cycle1_af2pred (protein) RAALEEALAKARELAEKVGEEDPEVAKEVLELIDKAAATSPATGLYYLLQALELMSRYAKESGSEVAREAAEALRAAVAIWSRLAIA | not found |
| design_611_394c5ea9-a0d3-47c4-9d48-89ba6a28fdd0_637_dldesign_0_cycle1_af2pred (protein) SEETKEVAEAAVNAAEQAIKLAKELGDKEIEEKAKKLKEEAKKAAKKGAEALPEAKKLAREAFTLAAKALALYAKAKA | not found |
| design_611_394c5ea9-a0d3-47c4-9d48-89ba6a28fdd0_1787_dldesign_0_cycle1_af2pred (protein) AAAAIAAATTGMNIAKKNANTLLAQAEATGNAGLADAAKVAADIVKANAKAAAKLADADTGAALVKDAEDFAKATNAKIAAVKAKA | not found |
| design_611_394c5ea9-a0d3-47c4-9d48-89ba6a28fdd0_1679_dldesign_0_cycle1_af2pred (protein) GEELEKAKEEAEKLTDLAKALAAQGTPLGKAAANAMSDSAVKIVLDTAKKLGKEEEGKKYADEIKAATAAALAA | not found |
| design_611_394c5ea9-a0d3-47c4-9d48-89ba6a28fdd0_1153_dldesign_0_cycle1_af2pred (protein) MEEKKKKIEEEANKVIEEATKVAELAKKHPAMRPALIAANAAISMANNAIRNIENVESAEKQLKVAKALMEYAKATAKALLAAA | not found |
| design_611_394c5ea9-a0d3-47c4-9d48-89ba6a28fdd0_1995_dldesign_0_cycle1_af2pred (protein) AELAKQIAKKVMETAIKIAEEETPEAGIEAGKRAAMTAVALGDLETAEETIERVVEIARKKDPEAAERAREELEAAYARALAAVAAS | not found |
| design_611_394c5ea9-a0d3-47c4-9d48-89ba6a28fdd0_2213_dldesign_0_cycle1_af2pred (protein) GQELLAQAQKELKEGKALMKEGKYKEALAKFTQAANLAAKAAAAYADQPIAKQANAVLAEAVENMAKAQALID | not found |
| design_611_394c5ea9-a0d3-47c4-9d48-89ba6a28fdd0_1121_dldesign_0_cycle1_af2pred (protein) SSSYEEVTAEMAAITAKAQEGVEAAKKDPAEAKKIAAEIAAKAKEIAASGFSEGAAQMAKNAAARVQKVIDAELAK | not found |
| design_611_394c5ea9-a0d3-47c4-9d48-89ba6a28fdd0_1130_dldesign_0_cycle1_af2pred (protein) MEEELKKISQAAAQAQQAAIDAKDPALRAELAQAAVEIMKLMDKAAKSTPEEAKKLAEEAEKIAEEAQKKAKASG | not found |
| design_611_394c5ea9-a0d3-47c4-9d48-89ba6a28fdd0_765_dldesign_0_cycle1_af2pred (protein) SSREGAAQLLLDVAKQAAAALKAAGGDEERAKKILEEAKKAAATTFEETQKALAKAAREAVKYQAAVEAA | not found |
| design_611_394c5ea9-a0d3-47c4-9d48-89ba6a28fdd0_1531_dldesign_0_cycle1_af2pred (protein) AQAQVEAMARNAAAGMRALARADGHPDVGEEMAALVLADPVEGARRAVELARERLSPEVAAAVAEIARIQIETA | not found |
| design_612_bdadb936-3f14-48ad-830f-718e38d81c30_88_dldesign_0_cycle1_af2pred (protein) AAAAAAGEAALARLETEGAAAAAAAAADPAAAGEEIERVLALQAEVARAHPSVAAEAAAIARRYNAAIARAVVAA | not found |
| design_611_394c5ea9-a0d3-47c4-9d48-89ba6a28fdd0_2334_dldesign_0_cycle1_af2pred (protein) MTPAEAQLQAGEVFLRAAEQALKAGNYESAIKLAELAIEAAKQAKKLAKAAGDEATAKKAEEVEKKAKEVLKKAKE | not found |
| design_611_394c5ea9-a0d3-47c4-9d48-89ba6a28fdd0_1178_dldesign_0_cycle1_af2pred (protein) AELLAAAGELAVEAARYAAEADRFGPEAAPAAELFREAQKLAVQANQNPATAAEYYAKAKELMKKGKELMKKAKA | not found |
| design_611_394c5ea9-a0d3-47c4-9d48-89ba6a28fdd0_1283_dldesign_0_cycle1_af2pred (protein) DTAAAQGLLAGVQAFTRRRFEAAERALRAGDREAMLAAARDLETAADIAEATAKQVPPALAAQAQALAKQARERAEEARRAAEA | not found |
| design_611_394c5ea9-a0d3-47c4-9d48-89ba6a28fdd0_1101_dldesign_0_cycle1_af2pred (protein) MGGELLLDVMRAAAEAQREIAELGKEKGIPEEVTQALINRVSAAVAAVAKAAIAGDDAAKAAAAAARAAIDATLAEARAL | not found |
| design_611_394c5ea9-a0d3-47c4-9d48-89ba6a28fdd0_1683_dldesign_0_cycle1_af2pred (protein) DEAEELVRLVEEARALAIDPATRGQGVTLFLLVGIRSGPAVRAAAVEAARAAREAAALPPEERARRLEELAARVIAAIRAEA | not found |

| Binder | binding in a display sort |
| --- | --- |
| design_611_394c5ea9-a0d3-47c4-9d48-89ba6a28fdd0_940_dldesign_0_cycle1_af2pred (protein) MKVEEAGNKAKALLVATANAAIAADPARAQEIAKKMAEGIEKIDKLTEEEKKKLDEYSEEEQAKKVEELGKELAKEIA | not found |
| design_611_394c5ea9-a0d3-47c4-9d48-89ba6a28fdd0_2003_dldesign_0_cycle1_af2pred (protein) GELKEQTAQLLETAIQAAKLSAKQAQAAIKAATIAGSQSPETKEISEEYGKKAIEAAKKSAEEAQKVIKEWLKLVKE | not found |
| design_611_394c5ea9-a0d3-47c4-9d48-89ba6a28fdd0_1682_dldesign_0_cycle1_af2pred (protein) SAALEELREKGKAEANALISASMKAAAAGLAGDAATAAAAAATIEANAKEAKEKAKEYPEAKEYYEKAAKVNTQLAEGAKLL | not found |
| design_612_bdadb936-3f14-48ad-830f-718e38d81c30_35_dldesign_0_cycle1_af2pred (protein) SEAEKEAAKAEVRALGAQALDVALRAAARQGAPVAELAAVVQQISQLVDQGIALVEKGDLEAGLALAQQALQLAQQFAA | not found |
| design_611_394c5ea9-a0d3-47c4-9d48-89ba6a28fdd0_1184_dldesign_0_cycle1_af2pred (protein) GEAARERGEELVKEAEAALAAAKAAAAADPAAGLAAANAAIGLAVERMEELARLGPEARPAIERLTAIATELSKLALALKAAL | not found |
| design_611_394c5ea9-a0d3-47c4-9d48-89ba6a28fdd0_2343_dldesign_0_cycle1_af2pred (protein) AQALADQQLIATVKAALKNAEELYKKDKKAGAKAFAAAAEVAKLAIEGSSAAAKPELKALEKKAKENEKKAKEDA | not found |
| design_611_394c5ea9-a0d3-47c4-9d48-89ba6a28fdd0_749_dldesign_0_cycle1_af2pred (protein) AAAEAAAERARQAAKAAMKSLTLAYEALGKPEQAKEDIAKVEKAIEEDPEKGAALARELAAQAAREAIKANAA | not found |
| design_611_394c5ea9-a0d3-47c4-9d48-89ba6a28fdd0_1469_dldesign_0_cycle1_af2pred (protein) GKERAVEIMRRGLTEVAKEALKVSPEVAGVVQTALAKAIGAAAESMEKALEVLKKGAEEAEKLDPEIGKKVREVLKKVEEAYKE | not found |
| design_611_394c5ea9-a0d3-47c4-9d48-89ba6a28fdd0_881_dldesign_0_cycle1_af2pred (protein) GAAEAAKALAKGVAASVKRLAKEGLEEAKKDPEKGRAILENAKTFAEAVKATDPEIGDKALKYVEEAKKEAEKIVKE | not found |
| design_611_394c5ea9-a0d3-47c4-9d48-89ba6a28fdd0_2413_dldesign_0_cycle1_af2pred (protein) TAEQVEKLKERAIERLKKAAELDKEAAEELLKLYEEMKKVSENLGEAALLAAKAAAIAKNPEARALASQALADLSQAAILAAA | not found |
| design_611_394c5ea9-a0d3-47c4-9d48-89ba6a28fdd0_1451_dldesign_0_cycle1_af2pred (protein) AQAIEVANKTAAAMKKQAEALAAEGEANPETAWKHYETAAKLYEIAADMVAAAGGDPAVAAALKAKAAEYKAKAKAAKAA | not found |
| design_611_394c5ea9-a0d3-47c4-9d48-89ba6a28fdd0_1764_dldesign_0_cycle1_af2pred (protein) MLAEEARKYAEKGAEGEDSEEWFAKAAELYAQALLTSEEEARATFEALREVAERYPEKAEKVYAAISRGVQLAAQQAL | not found |
| design_611_394c5ea9-a0d3-47c4-9d48-89ba6a28fdd0_2077_dldesign_0_cycle1_af2pred (protein) ASEELLKEAVTLNMRLAVEFPEVAKYARAAAHYLMAGDAEKAVESAEKMLEEAKKAGPEAAALAEKALKATKAAAADQAAER | not found |
| design_611_394c5ea9-a0d3-47c4-9d48-89ba6a28fdd0_2254_dldesign_0_cycle1_af2pred (protein) GKEEAQKLVEEAREAAKKAKEYTAKALAEDLEAEGAKSWAALNEALAKASQAAQLDPELGSAAIAEVVETAKEIKEKLDAAKAA | not found |
| design_611_394c5ea9-a0d3-47c4-9d48-89ba6a28fdd0_1238_dldesign_0_cycle1_af2pred (protein) SAADEQAKAIAVASTQSILDQAKKILEEHPEIKEEGEKLVEEIKKLLEKAKTGDAATASKALSESLELYGKLAELAK | not found |
| design_611_394c5ea9-a0d3-47c4-9d48-89ba6a28fdd0_785_dldesign_0_cycle1_af2pred (protein) LKAEAEKLAKEAAAKAKEAAAAGDAVAALAYQAAANMARSALRADPESAAKLLEVGRALKQQGDATHAAFKA | not found |
| design_612_bdadb936-3f14-48ad-830f-718e38d81c30_198_dldesign_0_cycle1_af2pred (protein) DAAVAQGQKLRDAALAALAAATTLAQFNAAAQQGLAALAQITALIVAHPEAGPQLQKLAAEVLAAIEAARARALAA | not found |
| design_611_394c5ea9-a0d3-47c4-9d48-89ba6a28fdd0_1623_dldesign_0_cycle1_af2pred (protein) SAEVLAAAEKLVEIGELARKAAEAFPELAEKAAEAANLAALGLAKLASGATAAEGKKAMEKAEELAKELKKAL | not found |
| design_611_394c5ea9-a0d3-47c4-9d48-89ba6a28fdd0_908_dldesign_0_cycle1_af2pred (protein) AAAAARAAAVAAAEAAAAEAIKELKAAAEEAKTATPEEAAKLMNEMLAKASRQALAMQASGDPAAAAAGARLIAAAVEYAKEIDEAIR | not found |
